Source: the supplement of paper PMC6555819

Key:
Assay in all cases: PBM binding z-score (relative to random genomic background probes); higher = stronger binding; sequences stand for … in GC…GCGATTGACAGCGTAGAATGAAGG
[1] = system: FXR:RXRa (NR concentration 270 nM, RXRa partner concentration 90 nM)
In short: (§1)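 On custom Agilent 4×180K arrays, double-stranded probes with 34-nt variable regions carried direct-repeat seeds, single-nucleotide variants, half-site ablations or random human genomic background. Ligand-free nuclear receptor dimers were applied for 1 h, and binding was read with antibodies against each partner (one per run). Binding z-scores come from regression-normalized fluorescence, with the random background probes as reference.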

[2] = system: LXRa:RXRa (NR concentration 270 nM, RXRa partner concentration 90 nM)
In short: as §1

[3] = system: LXRa homodimer (NR concentration 270 nM)
In short: as §1

[4] = system: LXRb:RXRa (NR concentration 270 nM, RXRa partner concentration 90 nM)
In short: as §1

[5] = system: LXRb homodimer (NR concentration 270 nM)
In short: as §1

[6] = system: PPARa:RXRa (NR concentration 270 nM, RXRa partner concentration 90 nM)
In short: as §1

[7] = system: PPARg:RXRa (NR concentration 180 nM, RXRa partner concentration 90 nM)
In short: as §1

[8] = system: PPARg:RXRa 270nM:90nM, anti-RXR (NR concentration 270 nM, RXRa partner concentration 90 nM)
In short: as §1

[9] = system: PPARg:RXRa 30nM:10nM, anti-RXR (NR concentration 30 nM, RXRa partner concentration 10 nM)
In short: as §1

[10] = system: PPARg:RXRa 90nM:30nM, anti-RXR (NR concentration 90 nM, RXRa partner concentration 30 nM)
In short: as §1

[11] = system: PPARg:RXRa DBDmut IVT, anti-RXR (DBD mutation: RXRa K156A/R161A, NR concentration 270 nM, RXRa partner concentration 90 nM)
In short: as §1

[12] = system: PPARg:RXRa IVT, anti-PPARg (NR concentration 270 nM, RXRa partner concentration 90 nM)
In short: as §1

[13] = system: PPARg DBDmut:RXRa IVT, anti-PPARg (DBD mutation: PPARg1 K132A/R137A, NR concentration 270 nM, RXRa partner concentration 90 nM)
In short: as §1

[14] = system: PPARg DBDmut IVT, anti-PPARg (DBD mutation: PPARg1 K132A/R137A, NR concentration 270 nM)
In short: as §1

[15] = system: PPARg homodimer (NR concentration 180 nM)
In short: as §1

[16] = system: PXR:RXRa (NR concentration 270 nM, RXRa partner concentration 90 nM)
In short: as §1

[17] = system: PXR homodimer (NR concentration 270 nM)
In short: as §1

[18] = system: RARa:RXR (NR concentration 270 nM, RXRa partner concentration 90 nM)
In short: as §1

[19] = system: RARa homodimer (NR concentration 270 nM)
In short: as §1

[20] = system: RARb:RXRa (NR concentration 270 nM, RXRa partner concentration 90 nM)
In short: as §1

Sequence | PBM binding z-score [1] | PBM binding z-score [2] | PBM binding z-score [3] | PBM binding z-score [4] | PBM binding z-score [5] | PBM binding z-score [6] | PBM binding z-score [7] | PBM binding z-score [8] | PBM binding z-score [9] | PBM binding z-score [10] | PBM binding z-score [11] | PBM binding z-score [12] | PBM binding z-score [13] | PBM binding z-score [14] | PBM binding z-score [15] | PBM binding z-score [16] | PBM binding z-score [17] | PBM binding z-score [18] | PBM binding z-score [19] | PBM binding z-score [20]
CCTAGCAGGCCAATCTGGGTCACTCTAGGCTTGA | 0.0739 | 0.774 | -0.56 | 0.28 | -1.07 | 2.36 | 1.46 | 1.75 | -0.203 | 0.673 | 3.94 | 4.77 | -0.959 | -1.14 | 0.236 | 0.544 | -0.524 | 1.17 | -1.01 | 1.28
TCATATAGGTAAACAGGTGAAGGTCCGTAAGTTA | 0.526 | 0.84 | 0.00797 | 0.841 | -0.136 | 2.21 | 2.67 | 3.2 | 4.31 | 3.46 | 4.86 | 4.7 | 1.09 | 0.987 | 1.53 | 0.741 | 0.241 | 0.898 | 0.337 | 0.842
CCGAGTAGGTTATGTGGCATTCAGGCAACGGTGA | 0.192 | 0.353 | 0.0932 | 0.0215 | -0.284 | 0.798 | 0.853 | 1.85 | -0.095 | 0.651 | 3.28 | 2.2 | -0.431 | -0.42 | 0.696 | -0.298 | -0.313 | -0.131 | 0.978 | 0.573
CGAACGAGGGGATGAGTTGATAGCAAATGCCGAT | 0.0387 | -0.222 | -0.351 | -0.0303 | -0.345 | -0.335 | 0.733 | 0.0328 | -0.38 | -0.23 | 0.602 | 0.068 | 0.241 | 0.151 | 0.0087 | -0.392 | 0.00406 | -0.399 | 0.243 | -0.301
CCAGCTAGGTCATGGTCAGCTAATCTACAGTATG | 3.52 | 2.28 | 0.125 | 1.63 | -0.361 | 3.57 | 2.98 | 3.29 | 0.995 | 2.17 | 4.7 | 4.17 | 0.901 | 0.516 | 1.52 | 1.12 | -0.327 | 2.34 | 0.48 | 3.97
CCTATTAGTTGATCATAAGGGCAACCGAAGCTCG | 0.383 | 0.258 | 0.608 | 0.291 | 0.94 | 0.433 | 0.394 | 0.295 | 0.0236 | 0.185 | 0.357 | 0.623 | 0.203 | 0.605 | 1.64 | 0.491 | 0.836 | 0.442 | 1.25 | 1.23
CATACAGGGTCAGTTAGGCCAGAGTAGGGACGGC | 3.37 | 2.29 | -0.0109 | 1.79 | 0.655 | 3.36 | 2.24 | 1.92 | 0.738 | 1.41 | 0.861 | 2.08 | 1 | 0.259 | 2.09 | 1.55 | 0.258 | 2.17 | 0.791 | 3.67
ATTCAAAGTTCACTAGGTAACGTAAGATTCAGCT | 4.73 | 5.45 | 4.42 | 3.08 | 1.71 | 4.44 | 5.64 | 5.28 | 2.03 | 4.25 | 2.64 | 4.4 | 1.68 | 2.19 | 2.66 | 3.71 | 3.03 | 2.9 | 2.06 | 4.61
CCTAGCAGGCCAATCTGGGTCGCTCAAGGCTTGA | 0.866 | 0.838 | -0.942 | 0.983 | -1.1 | 2.39 | 0.206 | 0.917 | -0.999 | 0.104 | 1.28 | 2.66 | -1.25 | -1.04 | -0.519 | 0.776 | -0.579 | 1.45 | -0.891 | 0.807
GCGACTGGGGCCTCAGCAGGTTACCATAACTTAA | -0.561 | -0.698 | -0.704 | -0.145 | -1.25 | -0.221 | -0.306 | -0.849 | -0.842 | -0.966 | -0.00241 | -0.47 | -1.2 | -1.98 | -0.186 | -0.277 | -0.863 | 0.0865 | -1.06 | 0.0626
CCGACTGTGGCATAAGGTTACCATAAGCCAGCCC | 0.578 | 2.4 | 0.142 | 1.07 | -0.834 | 1.36 | 0.99 | 1.57 | -0.0445 | 0.844 | 1.12 | 0.305 | -0.617 | -0.541 | 0.621 | 0.365 | 0.018 | 0.961 | 0.166 | 0.964
CTAACTAGGTCAAAGGTCAAAGTCGAGCCAACCA | 8.53 | 7.32 | 5.19 | 7.21 | 2.96 | 7.74 | 14 | 11.2 | 13.1 | 13.2 | 9.01 | 9.15 | 2.95 | 1.6 | 4.42 | 7.03 | 1.84 | 8.76 | 2.8 | 5.8
ATCGAAAAGTCGAGGTGAGTATAGAGAAAGGGAA | 0.304 | 0.67 | -0.216 | -0.238 | -0.0548 | 0.326 | 0.344 | -0.139 | 0.203 | -0.312 | -0.205 | 0.704 | 1.25 | -0.338 | 0.107 | -0.235 | 0.048 | 0.0313 | -0.268 | 0.639
CGTCCAAGGTCAAAGTCAGTGAAAGAGACTCGAA | 7.61 | 5.36 | 0.709 | 4.03 | 1.64 | 5.87 | 5.41 | 5.32 | 1.82 | 4.19 | 3.22 | 3.56 | -0.516 | -0.183 | 2.62 | 3.72 | 0.349 | 4.01 | 1.36 | 5.14
CCTCCTAGGTCAATGGTCAGCTAAAGCAGCTCGC | 3.28 | 2.46 | 0.212 | 2.07 | 0.406 | 3.53 | 3.92 | 5.19 | 2.32 | 4.99 | 3.61 | 3.53 | -0.066 | 0.119 | 2.06 | 1.28 | -0.0378 | 1.98 | 0.584 | 3.77
CGTCCAAGGTCAAGGTCATTGAAAGAGACTCGAA | 7.9 | 6.06 | 2.42 | 5.26 | 1.4 | 6.18 | 6.59 | 6.7 | 3.18 | 5.62 | 3.44 | 5.03 | 0.777 | -0.505 | 4.46 | 5.75 | 2.42 | 5.73 | 2.35 | 5.56
TCGAGGAGGTTAGTCGGGGCATTCAGCCAACATA | 0.421 | 0.675 | -0.136 | 1.21 | -0.337 | 1.43 | -0.118 | 0.893 | 1.23 | 0.779 | 1.28 | 0.923 | -0.713 | -1.04 | 0.777 | 1.05 | 0.348 | 0.897 | -0.313 | 1.01
CCGACTGGGGCATAATGTTACCATAAGCCAGCCC | -0.414 | -0.333 | -0.335 | -0.186 | -0.735 | 0.127 | 1.15 | 1.01 | -0.289 | 0.632 | 2.47 | 2.12 | -0.872 | -0.687 | 0.105 | -0.537 | -0.468 | -0.283 | -0.0507 | 0.133
GCTGACAGGTGAAACGCAGGTAACTCAGGGTGGC | -0.217 | 0.213 | -0.763 | -0.392 | -0.869 | 0.868 | 0.373 | -0.307 | -0.779 | -0.533 | 1.22 | 0.804 | -0.781 | -1.24 | -0.522 | -0.223 | -0.797 | 0.499 | -1.1 | 0.773
